Hit rate of the full screen: of about 350,000 compounds, about 31,000 (8.9%) were called active. Not shown: some 15% with an inconclusive outcome. Calls come from the whole dose curve; as a rule, active = well fitted inhibition curve with a large enough effect; inconclusive = small, poorly fitted or top-dose-only effect; inactive = no such curve, though single readings can be large or run the other way. The entries come from a sample that favours actives as a whole. A call without a number means that no potency is given here.
Each compound was assayed against Histone-lysine N-methyltransferase EHMT2 (Homo sapiens) (UniProt Q96KQ7) (assay: qHTS Assay for Inhibitors of Histone Lysine Methyltransferase G9a). Conditions: G9a H3K9 monomethylation, AlphaScreen, 2 h; series mostly up to 59 µM.
How it was run: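 Methyltransferase reactions run at room temperature for 2 h (20 nM enzyme, 500 nM biotin-H3K9 peptide, 20 uM SAM) after a 15 min compound preincubation; product detected by AlphaScreen beads and anti-H3K9me1 antibody.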
Note: nearly all actives have a fitted effect of over 75% in size.
Potency is the fitted concentration of half-maximal effect.

Histone-lysine N-methyltransferase EHMT2 (Homo sapiens), sequence (Q96KQ7 913-1193 limits assumed): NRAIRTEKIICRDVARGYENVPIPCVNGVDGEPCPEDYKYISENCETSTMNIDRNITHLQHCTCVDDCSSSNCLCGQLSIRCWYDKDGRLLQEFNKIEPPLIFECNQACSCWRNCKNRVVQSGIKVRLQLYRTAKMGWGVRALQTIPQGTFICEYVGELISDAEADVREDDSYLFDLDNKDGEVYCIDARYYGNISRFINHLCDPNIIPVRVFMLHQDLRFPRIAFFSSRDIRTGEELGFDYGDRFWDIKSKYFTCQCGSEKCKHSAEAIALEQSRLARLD

Row | Structure (SMILES) | Potency | activity, negative = inhibition
1 | COc1ccc(CCC(=O)NCc2ccc3c(c2)CCN3C(=O)c2ccc(F)cc2)cc1 | inactive | 
2 | COc1ccc(Nc2ncnc3ccc(Br)cc23)c(OC)c1 | inactive | 
3 | CSCC[C@H](NC(=O)N1CCn2c1nc1ccccc12)C(=O)NCc1ccc2c(c1)OCO2 | inactive | 
4 | Cc1ccc(C)c(NC(=O)C2CCCN(S(=O)(=O)c3cn(C)cn3)C2)c1 (stereo unspecified) | inactive | 
5 | COc1cccc(OC)c1OCCN1CCN(C(=O)c2ccco2)CC1 | inactive | 
6 | Cc1ccc(-n2ncc3c(NCCCn4ccnc4)ncnc32)cc1Cl | inactive | 
7 | CCn1cc(C(=O)N2CCN(c3cc(Cl)ccc3C)CC2)c(=O)c2cc(S(=O)(=O)N3CCCC3)ccc21 | inactive | 
8 | O=C(N=C1SC2CS(=O)(=O)CC2N1c1cc(Cl)ccc1Cl)C1CC1 (stereo unspecified) | inactive | 
9 | CCN(CCCNC(=O)c1ccc(Sc2ccc(C)cc2)c(NC(C)=O)c1)c1cccc(C)c1 | 12.6 µM (active) | 
10 | CN1C=CC=C/C1=C1\SC(=S)N(Cc2ccccc2)C1=O | 20 µM (active) | 
11 | COc1ccc(CC(=O)Nc2nc(-c3ccc(F)c(F)c3)cs2)cc1OC | inactive | 
12 | CCc1ccc(NC(=O)N2CCN(C(=O)c3nsc4ccccc34)CC2)cc1 | inactive | 
13 | CCCCn1c(N)c(N(CC(C)C)C(=O)CSc2ccc([N+](=O)[O-])cc2)c(=O)[nH]c1=O | 50.1 µM (active) | 
14 | CCOc1ccccc1-c1cc(C(=O)N2CCOCC2)c2ccccc2n1 | inactive | 
15 | O=C(c1cc2cc(F)ccc2[nH]1)N1CCN(c2ccc(F)cc2)CC1 | inactive | 
16 | CCN(CC(=O)Nc1ccc(OC)cc1)C(=O)c1ccc(Cl)c(S(=O)(=O)N2CCCC2)c1 | inactive | 
17 | CC1CCCCN1S(=O)(=O)CCNC(=O)c1ccccc1 (stereo unspecified) | inactive | 
18 | CC(OC(=O)c1ccc2ccccc2n1)C(=O)c1ccccc1 (stereo unspecified) | inactive | 
19 | CCC1(CC)NC(=O)N(CC(=O)OCC(=O)c2cc(C)c(C)cc2C)C1=O | inactive | 
20 | O=C(Cc1ccc2c(c1)CCCC2)Nc1ccccc1Cl | 44.7 µM (active) | 
21 | CCOc1ccccc1N(CC)C(=O)Nc1cn(C)c(=O)c2ccccc12 | inactive | 
22 | CCCCn1c(N)c(N(CC(C)C)C(=O)c2cccc(S(=O)(=O)N3CCN(C(C)=O)CC3)c2)c(=O)[nH]c1=O | inactive | 
23 | CCCC(=O)N1CCN(c2nc3c(OC)ccc(C)c3s2)CC1 | inactive | 
24 | COC(=O)CNc1nc(Cl)nc(N2CCC(C)CC2)n1 | 56.2 µM (active) | 

Row | Structure (SMILES) | Potency | activity, negative = inhibition
25 | Nc1ccc(-c2nnc(-c3ccccc3)o2)cc1 | inactive | 
26 | CCCCNC(=O)CSc1nc2cc3c(cc2c(=O)n1CCCCCC(=O)NCc1ccc2c(c1)OCO2)OCO3 | inactive | 
27 | Cc1cc(C)cc(NS(=O)(=O)Cc2ccccc2)c1 |  | 6.04% [at 102 µM] (inactive)
28 | COc1ccc(C2=NN(c3nc4ccccc4s3)C(=O)C2)cc1 | inactive | 
29 | CCOc1ccc(S(=O)(=O)N2CCCC(C(=O)N3CCC(C(N)=O)CC3)C2)cc1Cl (stereo unspecified) | inactive | 
30 | Cc1cc(-c2cccs2)nc(-n2cccc2)n1 | inactive | 
31 | COc1cccc2c1cc1c(=O)n(CC(=O)N3CCN(c4ccccc4)CC3)nc(C)n12 | inactive | 
32 | COc1ccc(/C=C2\SC(=O)N(CCC(=O)NCCCn3ccnc3)C2=O)cc1 | inactive | 
33 | COc1cccc(CNC(=O)c2n[nH]c3ccccc23)c1 | inactive | 
34 | Cc1cc(Cl)ccc1N1C(=O)CC(SCCC(=O)O)C1=O (stereo unspecified) | 10 µM (active) | 
35 | O=C(NC(=S)Nc1ccc2oc(=O)ccc2c1)c1ccc(-c2cccc(Cl)c2Cl)o1 | 10 µM (active) | 
36 | Cc1noc(C)c1COc1ccc(C(=O)NCCOc2ccccc2)cc1 |  | 19.8% [at 12.7 µM] (inactive)
37 | CC(CC(=O)N1CCN(c2ccccc2)CC1)S(=O)(=O)c1ccc2c(c1)NC(=O)CS2 (stereo unspecified) |  | -15.8% [at 102 µM] (inactive)
38 | COc1ccc(CCNC(=O)CCCCn2c(=O)c3ccccc3n(Cc3ccccc3C)c2=O)cc1OC | inactive | 
39 | CC1Cc2ccccc2N1C(=O)CSc1nnc(-c2ccc(S(=O)(=O)N3CCCC3)cc2)n1C (stereo unspecified) | inactive | 
40 | COc1ccc(Cl)cc1S(=O)(=O)N1CCC(c2ccncc2)CC1 | inactive | 
41 | C=CCn1c(SCC(=O)/C(C#N)=C(\C)N)nc2sc(C)c(C)c2c1=O | inactive | 
42 | COCc1c(C(=O)OCC(=O)Nc2ccc(OC(F)F)cc2)oc2ccccc12 |  | -14.1% [at 12.7 µM] (inactive)
43 | COc1ccc(CNC(=O)C2=Cc3cccc(OC)c3OC2)cc1OC | inactive | 
44 | CCOC(=O)c1c(C)[nH]c(C)c1S(=O)(=O)N(C)CC(=O)N1CCN(c2ccccc2)CC1 | inactive | 
45 | COc1ccccc1N1CCN(C2C(=O)c3ccccc3N2C(C)=O)CC1 (stereo unspecified) | inactive | 
46 | CCN(CC(=O)Nc1ccc(OC)cc1)C(=O)c1ccc(=O)n(Cc2ccccc2)n1 | inactive | 
47 | O=C(CC1CCCCC1)NCc1ccccc1 | inactive | 
48 | COc1ccc(C(=O)ON=C2c3ccccc3-c3ccccc32)cc1OC | inactive | 

Row | Structure (SMILES) | Potency | activity, negative = inhibition
49 | CCOc1ccccc1NC(=O)COc1ccc(S(=O)(=O)N2CCCC2)cc1 | inactive | 
50 | Cc1ccc(OCCC(=O)Nc2ccc(S(=O)(=O)Nc3nccs3)cc2)cc1 |  | 15% [at 12.7 µM] (inactive)
51 | CCCCCc1c(C)nc(N2CCN(Cc3ccc4c(c3)OCO4)CC2)[nH]c1=O | inactive | 
52 | CC(C)N(Cc1ccccc1)C(=O)COC(=O)c1ccccc1SCC(=O)N1CCCC1 |  | -46.5% [at 0.501 µM] (inactive)
53 | c1ccc(Cc2ccc(OCCn3ccnc3)cc2)cc1 | inactive | 
54 | COc1cc(F)c(C2=CC(=O)CC(C)(C)C2)cc1F |  | -4.97% [at 0.501 µM] (inactive)
55 | CCn1c(=O)n(CC)c2cc(N3CCCC3)c(NC(=O)c3ccccc3Br)cc21 | 44.7 µM (active) | 
56 | COc1ccccc1N1CCN(Cc2ccc(OC)c3ccccc23)CC1 | 8.91 µM (active) | 
57 | COc1cccc(N(CC(=O)NC2CCCC2)C(=O)Cn2nnc(-c3ccc(C)o3)n2)c1 | inactive | 
58 | Cc1nc(-c2ccc(F)cc2)c(CC(=O)N(C)CC(=O)Nc2c(C)cccc2C)s1 | inactive | 
59 | Cc1ccc(NC(=O)CSc2nnc3[nH]c(=O)cc(C)n23)cc1Cl | inactive | 
60 | Cc1oc2ncnc(N3CCCCC3)c2c1C(=O)N1CCN(c2cccc(Cl)c2)CC1 | inactive | 
61 | Cc1cc(C)c(OCC(=O)N/N=C/c2ccco2)c(C)c1 | inactive | 
62 | CCOc1ccccc1NC(=O)CCn1cnnn1 | inactive | 
63 | CCc1ccc(/C=C2\SC(N3CCOCC3)=NC2=O)cc1 | 50.1 µM (active) | 
64 | Cc1cc(C(=O)O)ccc1[N+](=O)[O-] |  | 3.38% [at 0.501 µM] (inactive)
65 | CCOc1[nH]n(-c2ccc(Cl)cc2)c(=O)c1C=Nc1ccc(O)cc1 | inactive | 
66 | COC(=O)Cn1cc(/C=C/[N+](=O)[O-])c2ccccc21 | 39.8 µM (active) | 
67 | CCSc1nc(O)c(C(c2cccc(OC)c2)c2c(O)nc(SCC)[nH]c2=O)c(=O)[nH]1 | 70.8 µM (active) | 
68 | COc1ccc(CN2CCN(C(=O)c3cc(C4CC4)nn3-c3ccccc3)CC2)cc1F | inactive | 
69 | Cc1ccc(-c2nn3c(=O)cc(CN4CCN(S(=O)(=O)c5ccc(Cl)cc5)CC4)nc3s2)cc1 | inactive | 
70 | CCn1ccnc1CNC(=O)CC1C(=O)NCCN1CCCc1ccccc1 (stereo unspecified) | inactive | 
71 | Cc1ccc(Cc2nnc(SCC(=O)Nc3ccc(C)cc3C)[nH]c2=O)cc1 |  | -35.1% [at 102 µM] (inactive)
72 | CCOC(=O)CSc1nnc(NC(=O)C2CC(=O)N(c3ccc(F)cc3)C2)s1 (stereo unspecified) | 63.1 µM (active) | 

Row | Structure (SMILES) | Potency | activity, negative = inhibition
73 | Cc1ccc2nc(-c3ccc(C)c(NC(=O)Cc4ccccc4)c3)oc2c1 | inactive | 
74 | Cc1nn(-c2ccc(F)cc2)c(-n2cccc2)c1C(=O)N1CCN(c2ccccc2)CC1 | inactive | 
75 | O=C(CSc1nnc(-c2cccnc2)n1Cc1ccco1)c1ccc(Cl)cc1 | inactive | 
76 | O=C1c2ccccc2C(=O)c2c1cccc2N1CCN(Cc2ccccc2)CC1 | 10 µM (active) | 
77 | COc1ccc(CCn2nnnc2C(c2ccccc2)N2CCN(C)CC2)cc1OC (stereo unspecified) | 70.8 µM (active) | 
78 | CCC(C)c1ccc2oc(-c3ccc(NC(=O)c4cc5ccccc5o4)cc3)nc2c1 (stereo unspecified) | inactive | 
79 | COC(=O)c1sc(N2CCN(Cc3ccccc3)CC2)nc1N | inactive | 
80 | CCN(CC)C(=O)c1nc[nH]c1C(=O)N(C)Cc1ccccc1 |  | -4.89% [at 2.33 µM] (inactive)
81 | O=C(CCc1ccccc1)NNC(=O)c1ccc(Br)cc1 | inactive | 
82 | O=C(COc1ccccc1Cl)Nc1ccccc1C(=O)NC1CC1 |  | 3.29% [at 102 µM] (inactive)
83 | CCN(CC)c1ccc(NC(=O)C2CCC(CNc3c(N4CCCC4)c(=O)c3=O)CC2)c(C)c1 (stereo unspecified) | 39.8 µM (active) | 
84 | CCn1c(=O)c(C(=O)NCc2ccc3c(c2)OCO3)c(O)c2ccccc21 |  | 8.89% [at 0.501 µM] (inactive)
85 | Cc1nc(-c2ccccc2)sc1-c1nc(-c2ccccc2)ncc1S(=O)(=O)c1ccccc1 | inactive | 
86 | O=C(COC(=O)CNS(=O)(=O)c1ccc(F)c(F)c1F)NC1CCCC1 | inactive | 
87 | COc1ccc(-c2nc(SCC(=O)N3CCCCC3C)n[nH]2)cc1 (stereo unspecified) | inactive | 
88 | COc1cc(-c2noc(-c3ccc(N4CCCC4)c([N+](=O)[O-])c3)n2)cc(OC)c1OC | inactive | 
89 | COc1ccc(NC(=O)c2cc3cc(C)ccc3n2C)cc1 | inactive | 
90 | CN(Cc1ccccc1F)C(=O)C(Cc1ccccc1)NC(=O)c1ccccc1 (stereo unspecified) | inactive | 
91 | Cc1nc2ccc(C(=O)O)cc2[nH]1 | 70.8 µM (active) | 
92 | COc1cccc(NC(=O)CN(C)CC(=O)c2c(N)n(Cc3ccccc3)c(=O)n(C)c2=O)c1 |  | -2.39% [at 2.33 µM] (inactive)
93 | COc1cc(C(=O)Nc2ncccc2C)ccc1OCC(=O)N1CCOCC1 | inactive | 
94 | COC(=O)c1ccccc1NC(=O)c1cc(-c2ccccc2O)no1 | inactive | 
95 | Cc1cccc(NC(=O)c2ccc3nsnc3c2)c1C | inactive | 
96 | O=C(Nc1nnc(C2CC(=O)N(c3ccc(Cl)cc3)C2)s1)c1ccco1 (stereo unspecified) | inactive | 

— PubChem BioAssay AID504332 (National Center for Advancing Translational Sciences (NCATS), 2011)
